Only some compounds are listed: those with a hit (about 21% of all), similar ones and a draw of the others.
Pf growth 48h: Primary qHTS for delayed death inhibitors of the malarial parasite plastid, 48 hour incubation. Potency, µM (top dose mostly 28.7 µM), actives largely listed as inhibitors. P. falciparum luciferase growth in erythrocytes, 48 h. AID 504832, 2011. actives 5.9% (n = 310,000)
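Luciferase-expressing P. falciparum in infected erythrocytes (2% hematocrit, 0.1% parasitemia final) in RPMI 1640/0.5% Albumax were exposed to compound for 48 hours at 37 C, 5% CO2; growth read as luminescence.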
Shiga inhibitor: A qHTS for Small Molecule Inhibitors of Shiga Toxin. inhibition, % at 38.7 µM. Vero cells, Shiga toxin protein synthesis inhibition reporter. actives 9.2% (n = 290,000); in the data active means inhibition mostly above about 28%, no sharp cut-off; inactive means mostly below about 43%
SARS PLpro yeast: qHTS of Yeast-based Assay for SARS-CoV PLP; S. cerevisiae expressing SARS-CoV PLpro, growth rescue; Potency, µM (highest dose often 32.9 µM), most hits filed as activators; actives 0.19% (n = 330,000); AID 485353, 2010; calls by dose curve; further: nearly all actives have a fitted effect of over 55% in size
CHX counter: Cycloheximide Counterscreen for Small Molecule Inhibitors of Shiga Toxin; cell reporter, cycloheximide protein synthesis inhibition counterscreen; max response, %; actives 12% (n = 300,000); in the data active means max response mostly above about 13%, no sharp cut-off; inactive means mostly below about 14%; further: read at 38.3 µM for the half of the compounds with a filed dose
Pf growth 96h: Primary qHTS for delayed death inhibitors of the malarial parasite plastid, 96 hour incubation; actives 6.9% (n = 320,000); P. falciparum luciferase reporter growth, 96 h; Potency, µM (doses to about 28.7 µM), actives largely listed as inhibitors
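Delayed-death screen, second-generation endpoint: infected erythrocytes, 2% hematocrit, 0.05% parasitemia final; 96 hours at 37 C, 5% CO2; luciferase detection reagent; luminescence decrease equals reduced growth.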
NS1 function inh: qHTS Assay for Inhibitors of Influenza NS1 Protein Function; Potency, µM (highest dose often 46.1 µM); actives 0.4% (n = 270,000); calls by dose curve; further: actives are rising curves; nearly all actives have a fitted effect of over 50% in size
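Recovery from NS1-induced slow growth read by OD600 in budding yeast switched to galactose assay medium (pH 6.0, -URA) at 1:100 dilution. Compound 23 nl per well; the matching strain lacking NS1 serves as control.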
Each line names hits and unclear results; the compound was inactive in the other large screens. Unless noted, the call rests on the fitted dose curve; in most records, active means well fitted inhibition curve with a large enough effect; inconclusive means small, poorly fitted or top-dose-only effect, or another doubt; inactive means no such curve, though single readings can be large or run the other way.

O=c1[nH]nc(SCc2ccccc2)n1C1CC2C=CC1C2 (stereo not given)	none
CCCCC1=CC2=CC(=O)C(C)(OC(=O)c3cnc4ccccc4n3)C(=O)C2=CO1 (stereo not given)	none
CCN1CCN(Cc2ccc(NC(=O)c3ccc(C)c(NC(=O)c4cccc(-c5cn[nH]c(=O)c5)c4)c3)cc2C(F)(F)F)CC1	Pf growth 48h 1.7µM, Pf growth 96h 1.5µM
CC(Sc1nnc(NC2CCCCC2)s1)C(=O)Nc1ccc2c(c1)C(=O)c1ccccc1C2=O (stereo not given)	Shiga inhibitor 75.6, CHX counter 26.5, NS1 function inh inconclusive
CC(NC(=O)COc1cc(=O)n(C)c2ccccc12)c1ccc2c(c1)OCCO2 (stereo not given)	Pf growth 96h 8.28µM
Cc1ccccc1OCC(O)Cn1c2ccccc2c2ccccc21 (stereo not given)	Pf growth 48h 8.28µM, Pf growth 96h 11.7µM
COc1ccc([N+](=O)[O-])cc1NC(=S)NC(NC(=O)C(c1ccccc1)c1ccccc1)C(Cl)(Cl)Cl (stereo not given)	Pf growth 96h inconclusive
Cn1cc(C(=O)N/N=C/C2=C(N3CCOCC3)C(=C\c3ccccc3)/CC2)ccc1=O	Pf growth 96h inconclusive
CC(C)CCNC(=S)Nc1ccc2nc3n(c(=O)c2c1)CCCCC3	Pf growth 48h inconclusive, Shiga inhibitor 27, Pf growth 96h inconclusive
Cc1ccc(S(=O)(=O)N2CCN(C(=O)C(Cc3ccccc3)NC(=O)c3ccccc3)CC2)cc1 (stereo not given)	Pf growth 48h inconclusive, Pf growth 96h 8.3µM (no result: Shiga inhibitor, CHX counter, NS1 function inh)
CC(C)n1cnc2c(NCc3ccccc3)nc(NCCO)nc21	none (no result: Pf growth 48h, SARS PLpro yeast, Pf growth 96h, NS1 function inh)
Cc1ccc(C2CC(c3ccccc3OC(F)F)Nc3ncnn32)cc1 (stereo not given)	Pf growth 48h 12µM (no result: Pf growth 96h)
CNC(=O)C(C)c1ncc(C(F)(F)F)cc1Cl (stereo not given)	none
CC(=O)Oc1ccc2cc(-c3ccccc3)c(=O)oc2c1	Shiga inhibitor 53, CHX counter 34
CC1(C(=O)Nc2c(F)c(F)c(F)c(F)c2F)CC1(Br)Br (stereo not given)	Pf growth 48h inconclusive, Pf growth 96h inconclusive
COc1ccc(NC(=O)C(Cl)=C(Cl)Cl)cn1	Pf growth 48h inconclusive, CHX counter 22.6, Pf growth 96h inconclusive (no result: NS1 function inh)
Cc1cc(C(=O)N/N=C/c2cc(Br)cc(Br)c2OC(=O)c2ccccc2)n[nH]1	Pf growth 48h inconclusive, NS1 function inh inconclusive
Cc1ccc(-c2csc3nc(C)n(-n4c(C)ccc4C)c(=O)c23)o1	Pf growth 96h inconclusive
O=C(O)c1cccc(COc2ccccc2Cl)c1	Shiga inhibitor 18.8, CHX counter 13.6 (no result: Pf growth 96h)
Cc1ccc(C(=O)c2coc3cc([N+](=O)[O-])c(O)c([N+](=O)[O-])c23)cc1	none
COc1cccc(/C=N/NC(=O)COc2cccc3cccnc23)c1O	Pf growth 48h inconclusive, Shiga inhibitor 32 (no result: NS1 function inh)
O=C(NCCN1CCOCC1)c1cc(-c2cccc(Cl)c2)on1	Pf growth 96h inconclusive
Brc1ccccc1/C=N/Nc1ccc2ccccc2n1	Shiga inhibitor 65, CHX counter 44, Pf growth 96h inconclusive
O=C(CNC(=O)c1ccco1)Nc1ccc(Cl)cc1	Shiga inhibitor 34, CHX counter 27, Pf growth 96h inconclusive
O=C(Nc1cccc(Cl)c1)Nc1ccc2c(c1)C(=O)OC2	none
O=S(=O)(Nc1cccc(-c2cn3ccsc3n2)c1)c1ccc(F)cc1	Shiga inhibitor 105.9, CHX counter 25.4 (no result: Pf growth 96h)
CC1CCC(NC(=O)C(C)N2C(=O)C3CCCCC3C2=O)CC1 (stereo not given)	none (no result: Shiga inhibitor, CHX counter, NS1 function inh)
Cc1ccc(C(=O)/C=C/Nc2ccccc2C(N)=O)o1	Shiga inhibitor 83.0, CHX counter 53.6 (no result: SARS PLpro yeast)
CCN=c1scc(-c2ccc(F)cc2)n1/N=C/c1ccccn1	Shiga inhibitor 82.1, CHX counter 47.9 (no result: NS1 function inh)
Nc1nc(Cc2ccccc2)nc(Cc2ccccc2)c1-c1ccccc1	none (no result: Pf growth 48h, Shiga inhibitor, SARS PLpro yeast, CHX counter, Pf growth 96h)
O=C(NC(=S)Nc1ccccc1N1CCCC1)c1ccccc1Br	Pf growth 48h inconclusive
COc1ccc2cc(CN(CC3CCCO3)C(=O)Nc3ccccc3)c(=O)[nH]c2c1 (stereo not given)	Pf growth 48h inconclusive
C1CCc2c(nc3nnnn3c2NC2CCCC2)C1	none
O=S(=O)(c1ccc2c(c1)oc1ccccc12)N1CCOCC1	Pf growth 48h 13.1µM
O=C1CCCC2=C1C1O[C@](CCCCN3C(=O)c4ccccc4C3=O)(Cc3c1ccc1ccccc31)O2	Pf growth 48h inconclusive, NS1 function inh inconclusive
CC(=O)N1CCN(c2ccc(NC(=O)C(c3ccccc3)c3ccccc3)cc2)CC1	Pf growth 48h inconclusive
Cc1cc(C)cc(C(=O)Nc2nc3ccccc3[nH]2)c1	Pf growth 48h inconclusive, Shiga inhibitor 121, CHX counter 35, Pf growth 96h inconclusive
O=C(CCCC(=O)N(c1ccc2c(c1)OCCO2)C(C(=O)NC1CCCCC1)c1ccc(Cl)cc1)Nc1ccccn1 (stereo not given)	Pf growth 48h inconclusive, Shiga inhibitor 33, CHX counter 24, Pf growth 96h inconclusive
CSc1ccccc1OCc1cc(C(=O)N(C)C(C)c2nc(C)cs2)no1 (stereo not given)	CHX counter 18
COc1ccc(NC(=O)c2cc(C3CC3)on2)c(OC)c1	Shiga inhibitor 47, CHX counter 33, NS1 function inh inconclusive
O=C(O)/C=C/c1ccc2c(-c3ccccc3)onc2c1	none
Cc1ccc2[nH]c3c(NCc4ccccc4)ncnc3c2c1	Pf growth 48h inconclusive, Shiga inhibitor 80, CHX counter 39, Pf growth 96h inconclusive
O=C(NC(CO)(CO)CO)[C@@H]1CCCN1S(=O)(=O)c1cccc2cccnc12	none (no result: Shiga inhibitor, CHX counter, NS1 function inh)
CCCCNc1c(-c2cccc(-c3ccc(OC)cc3)c2)nc2cc(C)ccn12	none (no result: Pf growth 48h, Shiga inhibitor, CHX counter, Pf growth 96h, NS1 function inh)
CC(=O)c1ccc(NC(=O)c2noc3c2CCC3)cc1	Shiga inhibitor 64, Pf growth 96h inconclusive (no result: NS1 function inh)
S=C(c1ccc(-c2ccccc2Cl)o1)N1CCCCC1	Shiga inhibitor 61.7, CHX counter 47.7
CC[C@H](C)[C@H](NC(=O)[C@H](Cc1ccc(O)cc1)NC(=O)[C@H](Cc1cnc[nH]1)NC(=O)[C@H](CCCNC(=N)N)NC(=O)[C@H](CC(C)C)NC(=O)[C@H](C)NC(=O)[C@H](CO)NC(=O)[C@H](Cc1ccc(O)cc1)NC(=O)[C@H](Cc1ccc(O)cc1)NC(=O)[C@H](CCCNC(=N)N)NC(=O)[C@H](C)NC(=O)[C@H](CCSC)NC(=O)[C@H](CC(=O)O)NC(=O)[C@H](CCC(=O)O)NC(=O)[C@H](C)NC(=O)[C@@H]1CCCN1)C(=O)N[C@@H](CC(N)=O)C(=O)N[C@@H](CC(C)C)C(=O)N[C@H](C(=O)N[C@H](C(=O)N[C@@H](CCCNC(=N)N)C(=O)N[C@@H](CCC(N)=O)C(=O)N[C@@H](CCCNC(=N)N)C(=O)N[C@@H](Cc1ccc(O)cc1)C(N)=O)[C@@H](C)O)[C@@H](C)CC	none (no result: Pf growth 48h, SARS PLpro yeast, Pf growth 96h, NS1 function inh)
Cc1ccc(NC(=O)C(NC2CCCC2)c2ccccc2)cc1Cl (stereo not given)	Pf growth 48h 13µM, Pf growth 96h 12µM (no result: NS1 function inh)

Assay outcomes deposited in PubChem BioAssay by National Center for Advancing Translational Sciences (NCATS).
